The record followed here is PubChem BioAssay AID489008 (National Center for Advancing Translational Sciences (NCATS), 2010).

Results filed as inconclusive are left out. Activity calls are given as the source filed them. The call rests on the fitted dose curve; in most records, active means well fitted inhibition curve with a large enough effect; inconclusive means small, poorly fitted or top-dose-only effect; inactive means flat fitted curve, though single readings scatter.
Potency means the concentration at half of the fitted maximal effect.

Sequence of Ferritin light chain (Equus caballus) (P02791 2-175 limits assumed): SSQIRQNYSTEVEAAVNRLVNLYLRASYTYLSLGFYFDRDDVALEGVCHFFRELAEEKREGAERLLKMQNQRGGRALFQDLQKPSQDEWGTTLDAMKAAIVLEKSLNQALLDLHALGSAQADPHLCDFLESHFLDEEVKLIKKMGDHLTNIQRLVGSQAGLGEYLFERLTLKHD

This assay addresses Ferritin light chain (Equus caballus) (UniProt P02791). Description: Confirmation Assay for Identification of Novel General Anesthetics. Further: nearly all actives have a fitted effect of over 40% in size. As to conditions: apoferritin 1-aminoanthracene fluorescence displacement. From the text:
Anesthetic development has remained a largely empirical process. There are growing concerns about the cognitive effects of known general anesthetics and acceleration of the onset of neurodegenerative disease. The compounds' toxicity and multiple specific binding targets in the mammalian brain [4] has made them less attractive as drug leads. In this assay, a GABAergic mimetic model system, apoferritin and a profluorescent 1-aminoanthracene ligand (1-AMA), was used to construct a competitive binding assay for identification of novel general anesthetics. The assay was validated for 1-AMA using other known anesthetics, such as isoflurane (CID:3763) and propofol (CID: 4943), [6]. This particular BioAssay is a confirmation of followup compounds from primary screen AID:485281.
[1] S.L. Bianchi, T. Tran, C. Liu, S. Lin, Y. Li, J.M. Keller, R.G. Eckenhoff, and M.F. Eckenhoff, Brain and behavior changes in 12-month-old Tg2576 and nontransgenic mice exposed to anesthetics. Neurobiol Aging 29 (2008) 1002-10.
[2] Z. Xie, Y. Dong, U. Maeda, R.D. Moir, W. Xia, D.J. Culley, G. Crosby, and R.E. Tanzi, The inhalation anesthetic isoflurane induces a vicious cycle of apoptosis and amyloid beta-protein accumulation. J Neurosci 27 (2007) 1247-54.
[3] P. Honegger, and J.M. Matthieu, Selective toxicity of the general anesthetic propofol for GABAergic neurons in rat brain cell cultures. J Neurosci Res 45 (1996) 631-6.
[4] M.F. Eckenhoff, K. Chan, and R.G. Eckenhoff, Multiple specific binding targets for inhaled anesthetics in the mammalian brain. J Pharmacol Exp Ther 300 (2002) 172-9.
[5] C.A. Butts, J. Xi, G. Brannigan, A.A. Saad, S.P. Venkatachalan, R.A. Pearce, M.L. Klein, R.G. Eckenhoff, and I.J. Dmochowski, Identification of a fluorescent general anesthetic, 1-aminoanthracene. Proc Natl Acad Sci U S A 106 (2009) 6501-6.
[6] W.A. Lea, J. Xi, A. Jadhav, L. Lu, C.P. Austin, A. Simeonov, and R.G. Eckenhoff, A high-throughput approach for identification of novel general anesthetics. PLoS One 4 (2009) e7150.
Source: NIH Chemical Genomics Center [NCGC]
Assay Submitter: Roderic Eckenhoff, University of Pennsylvania
Screening Center PI: Christopher P. Austin, NIH
Probe Development: NIH Chemical Genomics Center [NCGC]
Three uL of reagents (free 1-AMA (50% saturated solution of 1-aminoanthracene
in PBS) in columns 3, 4 as negative control and 1-AMA/apoferritin mixture (10 uM horse-spleen apoferritin in 50% saturated 1-aminoanthracene in PBS) in columns 1, 2, 5-48) was dispensed into 1536-well Greiner black assay plates. Compounds (23 nL) were transferred via Kalypsys pintool equipped with 1,536-pin array (10 nL slotted pins, V&P Scientific, San Diego, CA). Titration of the positive control, propofol, were delivered via pin transfer from separate control plates to the 2nd column of each assay plate. The starting concentration of the control, dissolved in DMSO, was at 160 mM, followed by two-fold dilution points in duplicate, for a total of 16 concentrations. The plates were incubated for 10 min at room temperature, and then read on an EnVision HTS multilabel reader (Perkin-Elmer, Waltham, MA) (end point read, 3 min/plate) using Fura2 BFP excitation filter (380 nm, bandwidth 10 nm) and fluorescein emission filter (535 nm, bandwidth 25 nm) set. A LANCE/DELFIA dichroic mirror with a cutoff wavelength at 400 nm was used to maximize signal accuracy and strength. Vehicle-only plates, with DMSO being pin-transferred to the entire column 5-48 compound area, were inserted uniformly at the beginning and the end of each library in order to monitor for and record any shifts in the background. Activity was computed as the normalized fluorescence response relative to free 1-AMA and 1-AMA/apoferritin complex values. Concentration-effect relationships were derived by using curve fitting algorithms developed in-house (http://ncgc.nih.gov/pub/openhts/). […]
In the case of `Nc1ccc(Oc2cccc(Oc3ccc(N)cc3)c2)cc1`, the Potency is 31.6 µM (active). The value for `CC(C(=O)c1cn(C)c2ccccc12)c1ccccc1` (configuration not stated) was 35.5 µM (active); that for `O=C(COC(=O)Cc1ccccc1)NC12CC3CC(CC(C3)C1)C2` was 14.1 µM (active); that for `O=C(Cn1nc(-c2ccccc2)ccc1=O)N1CCC2(CC1)OCCO2` was 15.8 µM (active). As to `c1ccc(C2CC3CC4(CCCC4)N2O3)cc1` (configuration not stated), the Potency was 7.94 µM (active). Take `CCN(CC)C(=O)Oc1ccc(Cl)c2ccccc12`: the Potency is 31.6 µM (active). With `O=C1C(c2ccccc2)=C(N2CC2)c2ccccc21`, the Potency is 35.5 µM (active).
